# Results reported in PubChem BioAssay AID527 (NMMLSC, 2006).
# The whole screen tested about 24,000 compounds, of which about 65 (0.3%) were called active.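 How the source made its calls: active means share of bacteria positive for the green fluorescent reporter and its mean brightness both inhibited by 50% or more; inactive means the rest, inconclusive results apart.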 What follows is part of a selection rich in actives, with near analogues and random picks from the rest.
# Assay: blockers of AIP-driven agr signalling in S. aureus – RNAIII-GFP reporter, flow cytometry, primary screen (AID 527);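 further: 0% = AIP-stimulated control and 100% = unstimulated bacteria without AIP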
# Details: S. aureus RN6390 RNAIII-GFP reporter, AIP-induced, flow cytometry 3 h, at 2 µM, stronger effect = higher value
# [1] = measured here: inhibition of GFP MFI
SMILES,inhibition,inhibition [1] [%]
COc1ccccc1C(=O)n1nc(-c2ccccc2)nc1N,-0.9% (inactive),-0.5
CCc1ccc(N2CC(C(=O)NC3=NCCS3)CC2=O)cc1 (stereo unspecified),-0.9% (inactive),-2.9
CCOC(=O)CSc1nnc(CNC(=O)c2cccs2)n1-c1cc(OC)ccc1OC,1.2% (inactive),29.5
COC(=O)Cn1c(=NC(=O)CSCC(=O)Nc2cc(C)on2)sc2ccccc21,0.4% (inactive),4.6
COc1cccc(C(CC(=O)NCCN2CCOCC2)NS(=O)(=O)c2ccc(C)cc2)c1OC (stereo unspecified),-5% (inactive),-11.5
COc1cc(C(O)c2nc3ccccc3n2C)cc(OC)c1OC (stereo unspecified),-4% (inactive),-99.6
COc1ccc(C2/C(=C(/O)c3ccc(OC(C)C)cc3)C(=O)C(=O)N2CCCN2CCOCC2)cc1 (stereo unspecified),7.5% (inactive),17.8
CCOc1ccccc1-n1c(SCC(=O)NCc2ccco2)nnc1-c1ccncc1,-4.3% (inactive),-22.1
O=C(c1ccccc1)c1ccc2nc(N3CCCCC3)c3nncn3c2c1,-1.8% (inactive),-34.9
COc1cccc(N2CCN(C(=O)C3CCCN(S(=O)(=O)c4cnc[nH]4)C3)CC2)c1 (stereo unspecified),-1.3% (inactive),-0.6
O=C(c1ccco1)N1CCN(C(=O)c2ccc(COc3ccc(F)cc3)o2)CC1,2.8% (inactive),8
CCCS(=O)(=O)N1CCCC(C(=O)N2CCN(c3ccccc3)CC2)C1 (stereo unspecified),-1% (inactive),-6.2
COCCCNC(=O)CSc1nc2ccc(N3CCOCC3)cc2c(=O)n1CCc1ccccc1,10.2% (inactive),33.4
Cc1ccccc1CN1CCN(C(=O)c2cccc(F)c2)CC1,-0.2% (inactive),-10.6
COc1ccc(C2OC(=O)CC2C(=O)NC(C)C)cc1 (stereo unspecified),-1% (inactive),-15.8
O=C(NCc1ccc2c(c1)OCO2)C1CCCN(S(=O)(=O)c2cccs2)C1 (stereo unspecified),16.2% (inactive),44.2
O=C(CN1CCN(S(=O)(=O)c2ccc(F)cc2)CC1)Nc1ccccc1F,11.5% (inactive),16.5
CCOC(=O)c1cc(NC(=O)SCC(=O)O)c(C)nc1C,-1.6% (inactive),-14.7
COC(=O)c1ccc2c(=O)n(CC3CCCO3)c(=S)[nH]c2c1 (stereo unspecified),-2.1% (inactive),1.7
CCOc1ccc(Cn2nnc(C(=O)Nc3ccc(OC)cc3OC)c2N)cc1,-0.3% (inactive),-4.3
COC(=O)CN(c1nc(C)c(Cl)c(OC)n1)S(=O)(=O)c1ccc(C)cc1,-3.6% (inactive),-2.5
CCOc1ccc(C2C(C(=O)NC)=C(C)Nc3nc4ccccc4n32)cc1OC (stereo unspecified),2.9% (inactive),6.8
CCOc1ccc(NC(=O)CC2NCCNC2=O)cc1 (stereo unspecified),0.5% (inactive),16.7
CC1CCC(NS(=O)(=O)c2ccc3c(c2)n(C)c(=O)c(=O)n3C)CC1 (stereo unspecified),-0.4% (inactive),12.3
Cc1ccc(-c2nc(CS(=O)CC(=O)N3CCN(c4ncccn4)CC3)c(C)o2)cc1 (stereo unspecified),-2.1% (inactive),-1.4
COc1cccc(CN2C(=O)CCC2(C)C(=O)NC2CCCCCC2)c1 (stereo unspecified),-1.4% (inactive),-12.5
Cn1c(C(=O)NCCN2CCc3ccccc3C2)cc2c(=O)[nH]c3ccccc3c21,-1.3% (inactive),-0.4

SMILES,inhibition,inhibition [1] [%]
CC(c1ccco1)N(C(=O)c1ccc(S(=O)(=O)N2CCCCC2)cc1)c1ccccn1 (stereo unspecified),-0.6% (inactive),4.5
CC1CCCN(C(C(=O)Nc2ccc(C(C)C)cc2)c2ccc3c(c2)OCO3)C1 (stereo unspecified),-2.3% (inactive),0.9
Cc1cccc(C(=O)OCC(=O)Nc2sc3c(c2C#N)CCC3)c1,0% (inactive),-2
Cc1ccccc1NC(=O)Cc1nnc(SCC(=O)N2CCN(c3ccccc3)CC2)n1C,-0.1% (inactive),7.2
Cc1cccc(N2CCN(C(=O)C3CCN(S(=O)(=O)c4cnc[nH]4)CC3)CC2)c1C,-9.8% (inactive),-17
CCOc1ccc(-c2cn(S(=O)(=O)c3cccc4nsnc34)nc2N)cc1,2.7% (inactive),26.8
Cc1noc(COc2ccccc2OCC(O)CNC(C)(C)C)n1 (stereo unspecified),-0.1% (inactive),0.9
CC1CN(C(=O)c2ccc3c(c2)OCO3)OC(c2ccccc2)O1 (stereo unspecified),6% (inactive),10.1
Cc1cccc(N2CCN(Cc3c(C)n(C)n(-c4ccccc4)c3=O)CC2)c1C,-0.1% (inactive),-1.8
CN1CCN(S(=O)(=O)c2ccc3[nH]cc(C(=O)O)c(=O)c3c2)CC1,-2.2% (inactive),-22.7
COc1cccc(OCC(O)CN2CCN(CCO)CC2)c1 (stereo unspecified),-2% (inactive),-8.9
O=C(O)c1cccc2c1C(=O)N(C1CCCCC1)C2,0% (inactive),21.1
O=S1(=O)CC(NCc2ccccc2)C(Nc2ccc(Cl)cc2)C1 (stereo unspecified),-7% (inactive),-45.9
Cc1nn(-c2ccccc2)c2c1C(=O)NC(=O)C(C)(C)C2,4.5% (inactive),27.5
CS(=O)(=O)N(Cc1nc2sc3c(c2c(=O)[nH]1)CCCC3)C1CCCCC1,0.3% (inactive),-0.2
OCc1n[nH]c(CO)n1,-8.3% (inactive),-35.9
Cc1nnc(SCCCn2c(N3CCCCC3)nc3c2c(=O)[nH]c(=O)n3C)s1,2.3% (inactive),8.9
O=C(NCCCN1CCN(C2CCCCC2)CC1)Nc1ccccc1C(F)(F)F,-9.7% (inactive),-13.2
CSc1cccc(NC(=O)C2CCCN2S(=O)(=O)c2ccc3c(c2)CCC(=O)N3)c1 (stereo unspecified),8.9% (inactive),21
COc1ccccc1-c1cc(C(=O)NCCCn2ccnc2)no1,0.6% (inactive),11.9
COc1ccc(CC(=O)Nc2ccc(-c3nnc(-c4ccc(C)cc4)o3)cc2)cc1,7.6% (inactive),35.1
CC(C)(C)C(=O)CCN1C(=O)C2(OCCO2)c2ccccc21,-2.2% (inactive),-21.9
O=C(Cn1nc(Cc2cccnc2)c2ccccc2c1=O)NCC1COc2ccccc2O1 (stereo unspecified),5.9% (inactive),12.1
CSc1ccc(NC(=O)N2CC(C)OC(C)C2)cc1 (stereo unspecified),0% (inactive),1.1
Cc1onc(-c2ccccc2)c1C(=O)N1CCOCC1,0% (inactive),3.7
C=CCSc1nc2c(c(=O)[nH]1)C(C(C)C)C(C#N)=C(N)O2 (stereo unspecified),2.6% (inactive),27.2
